From PubChem BioAssay AID1211 (NMMLSC, 2008)
Calls of active or inactive are those of the source. How the calls were made is not given here.

Target: Estrogen receptor (Homo sapiens) (UniProt P03372)
Test: ERalpha ligand binders by competition, primary screen, cell-based, Cos7 ERalpha-GFP, flow cytometry (AID 1211);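 further: 0% = DMSO vehicle wells and 100% = no E2-Alexa633 signal left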
Conditions: fluorescent ligand competition, stronger effect = higher value

Estrogen receptor (Homo sapiens), sequence (P03372 whole entry, looked up): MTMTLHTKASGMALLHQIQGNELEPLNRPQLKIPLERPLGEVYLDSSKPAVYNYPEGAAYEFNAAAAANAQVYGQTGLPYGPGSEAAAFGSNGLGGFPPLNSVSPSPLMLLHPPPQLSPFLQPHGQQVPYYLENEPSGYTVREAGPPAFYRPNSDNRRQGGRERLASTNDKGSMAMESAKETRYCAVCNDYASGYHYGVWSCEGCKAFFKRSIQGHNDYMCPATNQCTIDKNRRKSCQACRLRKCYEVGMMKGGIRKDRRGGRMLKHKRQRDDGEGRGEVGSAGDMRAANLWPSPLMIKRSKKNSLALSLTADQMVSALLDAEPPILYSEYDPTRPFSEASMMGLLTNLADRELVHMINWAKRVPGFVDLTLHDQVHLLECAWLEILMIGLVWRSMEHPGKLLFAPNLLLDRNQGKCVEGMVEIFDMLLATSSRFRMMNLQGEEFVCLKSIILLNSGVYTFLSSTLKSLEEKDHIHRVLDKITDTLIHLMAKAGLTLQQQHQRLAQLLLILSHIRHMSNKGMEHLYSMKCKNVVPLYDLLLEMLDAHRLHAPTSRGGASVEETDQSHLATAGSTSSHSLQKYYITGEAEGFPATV

SMILES | inhibition of ligand binding (at 10 µM) | inhibition of ligand binding (binding inhibition, at 0.1 µM)
CSC1=N/C(=C\c2ccc(Br)o2)C(=O)S1 | 12% (inactive) | 13%
Cc1ccc(C)n1-c1sccc1C(=O)O | 36% (inactive) | 36%
COc1ccccc1-c1nnc2n1N=C(c1ccc(O)c(O)c1)CS2 | 46% (inactive) | 10%
O=C(Nc1nc(-c2ccc(S(=O)(=O)N3CCOCC3)cc2)cs1)c1ccccc1 | 48% (inactive) | 25%
COc1cccc(C(=O)NC2CCN(C(=O)N3c4ccccc4Sc4ccccc43)CC2)c1 | 60% (inactive) | 13%
O=C1c2ccccc2NC(c2ccc(O)cc2)N1/N=C/c1ccc(O)cc1 (centres undefined) | 32% (inactive) | 65%
CC(=O)c1ccc(NCC(=O)N2CCN(c3ccccc3)CC2)cc1 | 58% (inactive) | 18%
O=C1NC(c2ccc(Br)cc2)Nc2sc3c(c21)CCC3 (centres undefined) | 29% (active) | 69%
Cc1cnc(C(=O)OCC(=O)c2csc(N3CCCCC3)n2)cn1 | 17% (inactive) | 63%
Cc1ccc(N=Cc2ccc(O)cc2O)cc1F | 29% (inactive) | 2%
CC(=O)c1ccc(NC(=S)N2CCC(O)CC2)cc1 | 30% (inactive) | 23%
CCC(=O)Oc1ccc(C(CC)C(CC)c2ccc(OC(=O)CC)cc2)cc1 (centres undefined) | 80% (active) | 89%
Nc1ccc(-n2cnc3cc([N+](=O)[O-])ccc32)cc1 | 41% (active) | 66%
O=c1oc2ccccc2n1CCn1c2ccccc2c2nc3ccccc3nc21 | 27% (inactive) | 28%
Cc1cc(C(=O)CSc2nnc(-c3ccccc3F)o2)c(C)n1Cc1cccs1 | 69% (active) | 16%
NC(=O)c1cccc2c1C(=O)N(C1CCCCC1)C2 | 26% (inactive) | 39%
O=C(c1cc2c(s1)CCC2)N1CCN(c2ccccc2)CC1 | 16% (active) | 70%
O=C(O)c1ccc2c(c1)-c1nc3ccccc3n1C2=O | 32% (inactive) | 5%
CC(=O)Nc1nonc1-c1nc2ccccc2n1N(C(C)=O)C(C)=O | 44% (inactive) | 59%
CCCCOC(=O)c1c(C)oc2ccc(NS(=O)(=O)c3ccc4c5c(cccc35)C(=O)N4)cc12 | 66% (active) | 51%
CN(C)S(=O)(=O)N(CC(=O)N(Cc1ccccc1)Cc1ccccc1)c1ccccc1 | 23% (inactive) | 24%

SMILES | inhibition of ligand binding (at 10 µM) | inhibition of ligand binding (binding inhibition, at 0.1 µM)
O=C1N/C(=C\c2ccc(O)cc2)C(=O)c2ccccc21 | 30% (inactive) | 14%
CCOc1ccccc1C1C(C#N)=C(N)Nc2onc(-c3ccccc3)c21 (centres undefined) | 9% (inactive) | 20%
CC(=O)Nc1ccc(OC(=O)CC2SC(=O)NC2=O)cc1 (centres undefined) | 51% (inactive) | 60%
Cn1c(-c2ccc3nc(N)sc3c2)nc2cc(N)ccc21 | 36% (inactive) | 37%
CCCCCc1nnc(NC(=O)Cc2cccs2)s1 | 26% (inactive) | 8%
Nc1ccc(-c2nc3ccc(C(=O)O)cc3s2)cc1 | 0% (inactive) | 42%
Cc1nn(-c2ccccc2)c2sc(C(=O)c3c(N)n(C)c(=O)n(C)c3=O)cc12 | 0% (inactive) | 16%
CS(=O)(=O)c1ccc2nc(NC(=O)CCC(=O)c3cccs3)sc2c1 | 33% (inactive) | 14%
Cc1ccccc1NC(=O)CSc1nnc(-c2ccco2)c(-c2ccco2)n1 | 47% (active) | 66%
O=C(NCc1ccco1)c1cc2ccc(O)cc2oc1=O | 5% (inactive) | 46%
O=C1Nc2ccccc2SC(c2ccccc2)C1O (centres undefined) | 26% (inactive) | 46%
O=C(Nc1nccs1)c1ccc2nccnc2c1 | 33% (inactive) | 24%
Nc1ccc2oc(-c3ccc4nc[nH]c4c3)nc2c1 | 31% (inactive) | 55%
CN(C(=S)Nc1cccnc1)c1ccc(O)cc1 | 39% (inactive) | 41%
Nc1ccc2nc(-c3ccc(N)c(Cl)c3)[nH]c2c1 | 31% (inactive) | 12%
COc1cc2c(cc1OC)C(Cc1ccc(O)cc1)N(C)CC2 (centres undefined) | 0% (inactive) | 16%
Oc1ccccc1-c1nnc(SCCN2CCOCC2)n1Cc1ccccc1 | 32% (inactive) | 44%
COC(=O)c1cc(-c2c(C)oc3cc(O)ccc3c2=O)c(C)o1 | 32% (inactive) | 50%
Oc1cccc(-c2nc3ccc4ccccc4c3c3c2CCC3)c1 | 33% (inactive) | 21%
O=C(Cc1cccs1)Nc1nncs1 | 33% (inactive) | 13%
COc1ccc(-c2ccc(-c3noc(-c4cccs4)n3)c(OC)n2)cc1 | 24% (inactive) | 54%
